Data reported in PubChem BioAssay (NCI).
Compounds without any hit were thinned out: in the full panel of roughly 79,000, 15% have a hit. A number with no mark means an inactive call. The source made the active and inactive calls. Rule as the data show it: active = growth inhibition above about 70%; inactive = the rest.

Legend:
[1] = NCI Yeast Anticancer Drug Screen. Data for the rad50 strain (AID 155);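 also: 0% = growth of vehicle-only cultures of the same strain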; settings: S. cerevisiae rad50 strain growth inhibition, hits give high values
Summary of the method: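 A DNA repair-deficient yeast mutant serves as the test organism; compound-induced growth inhibition is calculated against vehicle-treated cells.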

[2] = NCI Yeast Anticancer Drug Screen. Data for the mec2-1 strain (AID 157); settings: S. cerevisiae mec2-1 strain, hits give high values
Summary of the method: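 Test agents were screened against the mec2-1 yeast strain, with defined DNA repair or cell cycle alteration. Growth was scored as inhibition against vehicle-only controls.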

[3] = NCI Yeast Anticancer Drug Screen. Data for the sgs1 mgt1 strain (AID 161);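 also: 0% = growth of cultures given vehicle only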; settings: S. cerevisiae sgs1 mgt1 strain, hits give high values
Summary of the method: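 Inhibition of yeast growth, normalised to vehicle-treated controls, is reported for a strain bearing genetic alterations in DNA damage repair.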

[4] = NCI Yeast Anticancer Drug Screen. Data for the cln2 rad14 strain (AID 165);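 also: 0% = growth equal to vehicle treated cultures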; settings: S. cerevisiae cln2 rad14 strain, hits give high values
Summary of the method: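 Growth of compound-exposed yeast (cln2 rad14 genotype) measured and expressed as inhibition relative to vehicle.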

[5] = NCI Yeast Anticancer Drug Screen. Data for the bub3 strain (AID 167); settings: S. cerevisiae bub3 mutant strain, hits give high values
Summary of the method: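 Inhibition values come from growth of compound-treated mutant yeast normalised to vehicle-treated controls.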

[6] = NCI Yeast Anticancer Drug Screen. Data for the mlh1 rad18 strain (AID 175); settings: S. cerevisiae mlh1 rad18 strain growth inhibition, hits give high values
Summary of the method: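 In this whole-cell yeast screen, a strain with altered DNA damage repair is challenged with compound, and its growth is measured against matched vehicle-treated controls.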

[7] = at 5.0 µM (retest, dose inferred, filed as 0.5)
[8] = at 50.0 µM (retest, dose inferred, filed as 5.0)

Row | SMILES | growth inhibition [1, 7] | growth inhibition [1, 8] | growth inhibition ([1]; at 50.0 µM) | growth inhibition [2, 7] | growth inhibition [2, 8] | growth inhibition ([2]; at 50.0 µM) | growth inhibition [3, 7] | growth inhibition [3, 8] | growth inhibition ([3]; at 50.0 µM) | growth inhibition [4, 7] | growth inhibition [4, 8] | growth inhibition ([4]; at 50.0 µM) | growth inhibition [5, 7] | growth inhibition [5, 8] | growth inhibition ([5]; at 50.0 µM) | growth inhibition [6, 7] | growth inhibition [6, 8] | growth inhibition ([6]; at 50.0 µM)
1 | O=Nc1c2n[nH]c1CCCCCCCCC2 | 24% | 99% (active) | 99.4% (active) | 45% | 99% (active) | 99.4% (active) | 56% | 99% (active) | 99.5% (active) | 23% | 99% (active) | 99.5% (active) | 37% | 99% (active) | 99.3% (active) | 75% (active) | 99% (active) | 96.8% (active)
2 | O=C1C=CC(=O)N1C12CC3CC(CC(C3)C1)C2 | 41% | 99% (active) | 90.8% (active) | 62% | 99% (active) | 93.4% (active) | 73% (active) | 99% (active) | 90.9% (active) | 13% | 99% (active) | 91.5% (active) | 72% (active) | 99% (active) | 91.8% (active) | 76% (active) | 99% (active) | 90.7% (active)
3 | CC12CCC(c3sc(N)c(C#N)c31)C2(C)C (stereo not given) | -14% | -34% | 39% | -2% | -25% | 60.2% | -13% | -4% | 34.5% | 3% | 1% | 13.8% | -15% | -20% | 31.7% | -36% | -9% | 43.8%
4 | CCC/C(=N\NC(=S)N(C)C)c1ccccn1 | 89% (active) | 99% (active) | 99.5% (active) | 97% (active) | 99% (active) | 99.6% (active) | 88% (active) | 99% (active) | 99.5% (active) | 80% (active) | 99% (active) | 99.4% (active) | 85% (active) | 98% (active) | 99.5% (active) | 94% (active) | 99% (active) | 99.5% (active)
5 | [O-][n+]1c2ccccc2cc2c1c1ccccc1n2O | -1% | 1% | 20.1% | 0% | 0% | 5.2% | -7% | -3% | 17.7% | 4% | 8% | 46.4% | 6% | 4% | 0.45% | -4% | -5% | 13.9%
6 | Cn1c(=S)c2[nH]c(SCCN3CCCCC3)nc2n(C)c1=O | 40% | 54% | 97.2% (active) | 28% | 46% | 99.3% (active) | 20% | 69% | 99.2% (active) | 28% | 28% | 54.5% | 37% | 57% | 97.8% (active) | 22% | 55% | 98.5% (active)
7 | Cc1ccc(S(=O)(=O)N2CCN(C)CC2)cc1 | -1% | 12% | 19.4% | -5% | 26% | 4.45% | 4% | 31% | 5.5% | 1% | 16% | -0.55% | 1% | 39% | 40.5% | 13% | 49% | 11.6%
8 | CS(=O)(=O)c1nnnn1-c1ccccc1 | -21% | 93% (active) | 99.2% (active) | -24% | 97% (active) | 99.5% (active) | -18% | 96% (active) | 99% (active) | -49% | 94% (active) | 97.3% (active) | -34% | 95% (active) | 99.4% (active) | -62% | 96% (active) | 99.5% (active)
9 | Cc1ccc(OC/C=C/c2cccc(C#N)c2)cc1 | -3% | 2% | -0.45% | 3% | -2% | 11.2% | 0% | 18% | -2.05% | -6% | -11% | 44% | 0% | 12% | -0.9% | -5% | -1% | 43.5%
10 | CC(C)=NOCCOC(=O)C(c1ccccc1)c1ccccc1 | -4% | 3% | 80.7% (active) | -5% | 2% | 75% (active) | -8% | -2% | 92% (active) | 0% | 18% | 39.6% | 7% | 25% | 96.6% (active) | -6% | 0% | 89% (active)
